Results reported in PubChem BioAssay (Tox21).
Inconclusive results are not listed. Activity calls are given as the source filed them. Unless noted, calls come from the whole dose curve; as a rule, active = well fitted curve in the direction sought with a large enough effect in the repeat runs; inconclusive = weak or mixed curves; inactive = no such curve, though single readings can be large; an effect the other way counts as inactive or inconclusive.

Experiments:
[1] = target: Thyrotropin receptor (Homo sapiens) (UniProt P16473); assay: qHTS assay to identify small molecule antagonists of the thyroid stimulating hormone receptor (TSHR) signaling pathway (AID 1259385; calls by dose curve; note: nearly all actives have a fitted effect of over 20% in size)
Thyrotropin receptor (Homo sapiens), sequence (P16473 whole entry, looked up): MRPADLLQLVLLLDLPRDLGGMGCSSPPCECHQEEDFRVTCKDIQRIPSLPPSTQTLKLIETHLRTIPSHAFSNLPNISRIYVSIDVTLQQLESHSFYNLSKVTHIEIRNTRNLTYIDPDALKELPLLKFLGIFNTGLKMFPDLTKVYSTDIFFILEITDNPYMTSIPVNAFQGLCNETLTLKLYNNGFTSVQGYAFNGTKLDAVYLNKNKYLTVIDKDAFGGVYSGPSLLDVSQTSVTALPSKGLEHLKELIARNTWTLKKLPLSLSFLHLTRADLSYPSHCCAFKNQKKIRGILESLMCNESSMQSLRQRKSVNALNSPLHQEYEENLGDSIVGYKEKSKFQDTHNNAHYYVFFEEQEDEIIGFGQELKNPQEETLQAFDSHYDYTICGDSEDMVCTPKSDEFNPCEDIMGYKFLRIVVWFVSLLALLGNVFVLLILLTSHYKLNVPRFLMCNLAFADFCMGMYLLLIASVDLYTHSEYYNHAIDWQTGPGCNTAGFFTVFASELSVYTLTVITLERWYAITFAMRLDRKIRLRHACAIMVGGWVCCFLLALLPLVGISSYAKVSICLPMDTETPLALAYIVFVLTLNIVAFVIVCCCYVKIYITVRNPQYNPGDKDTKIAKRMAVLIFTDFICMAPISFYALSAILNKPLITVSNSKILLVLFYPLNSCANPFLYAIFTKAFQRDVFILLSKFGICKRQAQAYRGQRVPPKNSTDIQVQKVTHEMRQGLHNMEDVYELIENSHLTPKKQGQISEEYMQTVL
Summary of the method: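 Antagonist mode: compound-treated TSHR-expressing HEK293 cells were stimulated with 1.5 ng/mL TSH (final) in presence of Ro20-1724 for 30 min at RT. HTRF cAMP detection after 1 h; each compound tested at 15 concentrations, triplicate.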

[2] = qHTS assay to identify small molecule agonists of the estrogen receptor alpha (ER-alpha) signaling pathway in the presence of an antagonist - cell viability counter screen (AID 1259386);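 note: series mostly up to about 92 µM; cells exposed to compounds for 22 h at 37 °C before the viability read; nearly all actives have a fitted effect of over 30% in size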
Summary of the method: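 ICI-182,780 at 10.0nM final accompanies the compound titration (15 concentrations, 22hr, 37C) on VM7Luc4E2 cells. The CellTiter-Fluor fluorescence readout runs in the same wells as the luciferase assay.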

[3] = target: Progesterone receptor (Homo sapiens) (UniProt P06401); assay: qHTS assay to identify small molecule agonists of the progesterone receptor (PR) signaling pathway (AID 1346784; calls by dose curve; note: nearly all actives have a fitted effect of over 30% in size)
Progesterone receptor (Homo sapiens), sequence (P06401 whole entry, looked up): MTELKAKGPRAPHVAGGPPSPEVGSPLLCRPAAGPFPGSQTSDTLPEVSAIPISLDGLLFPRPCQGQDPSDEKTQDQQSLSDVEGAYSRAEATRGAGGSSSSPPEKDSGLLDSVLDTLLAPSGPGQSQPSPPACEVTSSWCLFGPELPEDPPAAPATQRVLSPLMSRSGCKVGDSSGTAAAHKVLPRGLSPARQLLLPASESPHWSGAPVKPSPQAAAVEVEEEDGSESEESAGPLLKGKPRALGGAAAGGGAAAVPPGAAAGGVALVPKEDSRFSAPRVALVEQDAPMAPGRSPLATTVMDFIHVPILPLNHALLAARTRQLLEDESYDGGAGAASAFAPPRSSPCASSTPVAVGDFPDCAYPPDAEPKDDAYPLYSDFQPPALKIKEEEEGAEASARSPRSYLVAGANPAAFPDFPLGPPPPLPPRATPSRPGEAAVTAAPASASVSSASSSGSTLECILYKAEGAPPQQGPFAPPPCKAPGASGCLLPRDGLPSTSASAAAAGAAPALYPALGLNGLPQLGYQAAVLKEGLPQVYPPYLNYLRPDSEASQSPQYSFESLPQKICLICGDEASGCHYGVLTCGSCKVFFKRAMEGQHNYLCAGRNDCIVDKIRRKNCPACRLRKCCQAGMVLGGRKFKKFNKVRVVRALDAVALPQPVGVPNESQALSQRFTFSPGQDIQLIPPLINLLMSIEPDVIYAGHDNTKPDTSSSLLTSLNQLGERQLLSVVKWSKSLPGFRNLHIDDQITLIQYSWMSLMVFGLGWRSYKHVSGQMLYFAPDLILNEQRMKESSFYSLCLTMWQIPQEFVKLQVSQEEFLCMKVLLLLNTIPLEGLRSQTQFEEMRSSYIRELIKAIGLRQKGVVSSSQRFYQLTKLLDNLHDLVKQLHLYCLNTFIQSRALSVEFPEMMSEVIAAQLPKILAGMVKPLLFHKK
Summary of the method: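 Using charcoal-stripped serum (2%) to limit endogenous steroids, PR-UAS-bla HEK 293T cells received compounds for 16 hr at 37C after 6 hr plating; beta-lactamase FRET fluorescence was recorded following 2 hr substrate loading at room temperature.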

[4] = target: Progesterone receptor (Homo sapiens) (UniProt P06401); assay: qHTS assay to identify small molecule antagonists of the progesterone receptor (PR) signaling pathway (AID 1346795; active = well fitted inhibition curve with a large enough effect in the signal ratio in the repeat runs, not every such curve was filed as active; the % refers to the signal ratio)
Summary of the method: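 Inhibition of R5020-induced (1 nM final) beta-lactamase reporter signal in PR-UAS-bla HEK293T cells was scored by FRET fluorescence after overnight (16 hr) compound treatment.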

[5] = qHTS assay to identify small molecule antagonists of the progesterone receptor (PR) signaling pathway - cell viability counter screen (AID 1346798); note: series mostly up to about 92 µM; nearly all actives have a fitted effect of over 50% in size
Summary of the method: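 ATP content as viability readout: CellTiter-Glo luminescence, 30 min room temperature, in PR-UAS-bla HEK293T cells after 16 hr compound/R5020 treatment at 37C and 5% CO2.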

[6] = qHTS assay to identify small molecule agonists of the progesterone receptor (PR) signaling pathway - cell viability counter screen (AID 1346799; calls by dose curve; note: nearly all actives have a fitted effect of over 45% in size)
Summary of the method: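 Cytotoxicity in PR-bla HEK293T cells: 16 h compound, 37C; CellTiter-Glo added post-FRET read; luminescence after 30 min RT.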

[7] = qHTS assay to identify small molecule antagonists of the TGF-beta/Smad signaling pathway - cell viability counter screen (AID 1346824); note: nearly all actives have a fitted effect of over 50% in size
Summary of the method: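 Cytotoxicity counter-screen run in the same wells as the beta-lactamase Smad reporter read: CellTiter-Glo luminescence after 30 min at room temperature. HEK 293T SBE-bla cells had 5 hr compound exposure at 37 C with TGF-beta1 (0.25 ng/mL stock).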

[8] = qHTS assay to identify small molecule agonists of the TGF-beta/Smad signaling pathway - cell viability counter screen (AID 1346829); note: top concentration of the series differs between compounds; nearly all actives have a fitted effect of over 45% in size
Summary of the method: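 HEK 293T SBE-bla line, 5 hr compound exposure at 37 C, multiplexed CellTiter-Glo viability read by luminescence.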

[9] = qHTS assay to identify small molecule agonists of the TGF-beta/Smad signaling pathway (AID 1346859; active = well fitted activation curve with a large enough effect in the signal ratio in the repeat runs, not every such curve was filed as active; the % refers to the signal ratio; note: series mostly up to about 77 µM)
Summary of the method: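 Stable Smad binding element-beta-lactamase HEK 293T cells; 5 hr compound exposure at 37 C under 5% CO2; 2 hr room-temperature substrate step; fluorescence excited at 405 nm, collected at 460 nm and 530 nm.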

[10] = target: Thyrotropin-releasing hormone receptor (Homo sapiens) (UniProt P34981); assay: qHTS assay to identify small molecule antagonists of the thyrotropin-releasing hormone receptor (TRHR) signaling pathway (AID 1346877; active = well fitted inhibition curve with a large enough effect in the repeat runs, not every such curve was filed as active; note: series mostly up to about 51 µM)
Thyrotropin-releasing hormone receptor (Homo sapiens), sequence (P34981 whole entry, looked up): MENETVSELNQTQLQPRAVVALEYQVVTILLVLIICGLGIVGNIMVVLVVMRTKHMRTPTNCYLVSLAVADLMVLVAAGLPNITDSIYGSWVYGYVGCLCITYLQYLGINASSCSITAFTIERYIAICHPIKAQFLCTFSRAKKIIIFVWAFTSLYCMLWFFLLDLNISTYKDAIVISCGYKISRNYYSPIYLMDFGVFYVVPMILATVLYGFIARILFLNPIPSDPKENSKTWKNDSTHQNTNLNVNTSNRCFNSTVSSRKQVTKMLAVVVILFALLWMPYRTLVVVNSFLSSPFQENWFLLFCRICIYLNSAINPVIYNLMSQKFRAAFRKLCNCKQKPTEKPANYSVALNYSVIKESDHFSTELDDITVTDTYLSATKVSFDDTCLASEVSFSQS
Summary of the method: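 Screening used HEK293 cells engineered with TRHR, with a brief 5 min room-temperature compound exposure preceding addition of TRH to 1 nM. The read-out was kinetic calcium-dye fluorescence, concentration-response from 15 doses in triplicate.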

[11] = target: Thyrotropin-releasing hormone receptor (Homo sapiens) (UniProt P34981); assay: qHTS assay to identify small molecule agonists of the thyrotropin-releasing hormone receptor (TRHR) signaling pathway (AID 1346891; calls by dose curve;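 note: HEK293 cells expressing TRHR with calcium dye readout; series mostly up to about 58 µM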)
Summary of the method: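 In 1536-format, 1500 TRHR-Hek293 cells per well grew 18 h, took up calcium dye for 2 h at 37 °C, received compound, and were read kinetically; 15-point titrations, triplicates.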

[12] = Human pregnane X receptor (PXR) small molecule agonists, qHTS cell viability counter screen (AID 1346977); note: nearly all actives have a fitted effect of over 50% in size
Summary of the method: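 Readout is CellTiter-Fluor fluorescence from PXR-Luc HepG2 cells. Plated cells rested 5hr, then were treated with compounds for 24hr at 37C and 5% CO2, with reagent present during the last hour.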

[13] = Caspase-3/7 induction in HepG2 cells by small molecules, qHTS assay (AID 1346978); note: nearly all actives have a fitted effect of over 15% in size
Summary of the method: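 Caspase-3/7 induction was measured by Caspase-Glo 3/7 luminescence (30 min, room temperature) after a 17 hr compound exposure of wild-type HepG2 cells seeded at 2,000 per well and pre-incubated 5 hr.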

[14] = Caspase-3/7 induction in CHO-K1 cells by small molecules, qHTS cell viability counter screen (AID 1346979); note: nearly all actives have a fitted effect of over 35% in size
Summary of the method: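 To flag cytotoxic compounds, treated CHO-K1 wild-type cells were given CellTiter-Fluor at 16hr and read fluorescently after 1hr at 37C; the caspase-3/7 luminescence was measured in these same wells.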

[15] = Caspase-3/7 induction in CHO-K1 cells by small molecules, qHTS assay (AID 1346980); note: nearly all actives have a fitted effect of over 15% in size
Summary of the method: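 Luminescent Caspase-Glo 3/7 read (30min, room temperature) quantified apoptosis induction. Cells were wild-type CHO-K1, treated with compound for 17hr at 37 C and 5% CO2.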

[16] = Caspase-3/7 induction in HepG2 cells by small molecules, qHTS cell viability counter screen (AID 1346981); note: series mostly up to about 92 µM; nearly all actives have a fitted effect of over 30% in size
Summary of the method: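 Multiplexed with the caspase-3/7 assay: HepG2 cells, 16 hr compound treatment, CellTiter-Fluor viability detection by fluorescence.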

[17] = target: Nuclear receptor subfamily 1 group I member 2 (Rattus norvegicus) (UniProt Q9R1A7); assay: Rat pregnane X receptor (rPXR) activation by small molecules, qHTS assay (AID 1346983); conditions: rPXR luciferase reporter cells, One-Glo luminescence, 24 h; active compounds read high; note: nearly all actives have a fitted effect of over 20% in size
Nuclear receptor subfamily 1 group I member 2 (Rattus norvegicus), sequence (Q9R1A7 whole entry, looked up): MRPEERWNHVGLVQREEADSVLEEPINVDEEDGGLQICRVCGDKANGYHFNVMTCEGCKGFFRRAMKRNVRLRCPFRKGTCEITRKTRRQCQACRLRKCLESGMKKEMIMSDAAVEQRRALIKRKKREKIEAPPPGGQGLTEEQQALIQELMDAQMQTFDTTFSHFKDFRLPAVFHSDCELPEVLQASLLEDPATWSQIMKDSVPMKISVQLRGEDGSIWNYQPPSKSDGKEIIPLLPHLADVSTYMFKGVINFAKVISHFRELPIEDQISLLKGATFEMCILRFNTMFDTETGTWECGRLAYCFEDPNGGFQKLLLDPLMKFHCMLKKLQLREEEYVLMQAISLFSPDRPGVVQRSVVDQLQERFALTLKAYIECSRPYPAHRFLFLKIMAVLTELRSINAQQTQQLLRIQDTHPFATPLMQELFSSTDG
Summary of the method: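 Luminescent readout (One-Glo luciferase, 30 min room temperature) followed 24 hr compound treatment at 37 C of rPXR cells plated 2,000 per well and preincubated 5hr; qHTS format with compounds delivered in DMSO.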

[18] = target: Nuclear receptor subfamily 1 group I member 2 (Homo sapiens) (UniProt O75469); assay: Human pregnane X receptor (PXR) small molecule agonists, qHTS assay (AID 1346982); note: nearly all actives have a fitted effect of over 35% in size; note: potency is the fitted concentration of half-maximal effect
Nuclear receptor subfamily 1 group I member 2 (Homo sapiens), sequence (O75469 whole entry, looked up): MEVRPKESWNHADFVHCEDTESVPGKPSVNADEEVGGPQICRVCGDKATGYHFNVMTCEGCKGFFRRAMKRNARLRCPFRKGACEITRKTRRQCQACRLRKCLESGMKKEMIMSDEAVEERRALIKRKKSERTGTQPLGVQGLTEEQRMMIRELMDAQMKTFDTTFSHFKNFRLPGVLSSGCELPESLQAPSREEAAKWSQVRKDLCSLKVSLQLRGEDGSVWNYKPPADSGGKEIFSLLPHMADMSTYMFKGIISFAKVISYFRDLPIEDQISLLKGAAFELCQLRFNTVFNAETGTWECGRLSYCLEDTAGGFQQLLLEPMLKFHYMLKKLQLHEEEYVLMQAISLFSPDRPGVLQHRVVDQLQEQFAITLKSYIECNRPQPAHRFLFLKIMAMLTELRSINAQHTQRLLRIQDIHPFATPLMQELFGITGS
Summary of the method: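 We seeded PXR-Luc HepG2 cells in assay medium containing 5% charcoal-stripped FBS, added compounds 5 hr later, incubated 24 hr, and read luminescence with ONE-Glo reagent.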

[19] = target: Nuclear receptor subfamily 1 group I member 2 (Homo sapiens) (UniProt O75469); assay: CYP3A4 induction through human pregnane X receptor (PXR) by small molecules, qHTS assay (AID 1346984); note: nearly all actives have a fitted effect of over 40% in size
Summary of the method: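 qHTS, concentration-response format: HepG2 DPX-2 line, PXR/CYP3A4-luc. Exposure 24 h, 37C. Substrate Luciferin-IPA 3uM final, 3 h. Detection One-Glo, 30 min RT.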

[20] = target: Nuclear receptor subfamily 1 group I member 2 (Homo sapiens) (UniProt O75469); assay: Human pregnane X receptor (PXR) activation by small molecules, qHTS assay (AID 1346985); note: nearly all actives have a fitted effect of over 40% in size
Summary of the method: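 DPX-2 cells (HepG2 co-transfected with a PXR response element and a CYP3A4-promoter luciferase construct) were seeded at 2,000 per well, rested 5 hr at 37C, then exposed to DMSO-dissolved compounds for 24 hr. Activation was read as luciferase luminescence.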
% is set by controls: 0 for no effect and ±100 for the full control effect.

CCCCNc1ccc(C(=O)OCCN(C)C)cc1
inactive: outcome [1] | Potency [2] | Potency [3] | Potency [4] | Potency [5] | Potency [6] | outcome [7] | outcome [8] | outcome [9] | outcome [10] | outcome [11] | Potency [12] | Potency [13] | Potency [14] | outcome [15] | Potency [16] | max activation [17] -1.52%

CCO[Si](CCCS)(OCC)OCC
inactive: outcome [1] | Potency [2] | Potency [3] | Potency [4] | Potency [5] | Potency [6] | outcome [7] | outcome [8] | outcome [9] | outcome [10] | outcome [11] | Potency [12] | Potency [13] | Potency [14] | outcome [15] | Potency [16] | Potency [18]

O=S(O)(O)=S
inactive: activity change, negative = inhibition [1] 2.15% [at 8.39 µM] | activity change, negative = cytotoxicity [2] 1.38% [at 8.39 µM] | activation [3] -0.0718% [at 8.39 µM] | activity change, negative = inhibition [4] 2.55% [at 8.39 µM] | activity change, negative = cytotoxicity [5] 5.98% [at 8.39 µM] | activity change, negative = cytotoxicity [6] -1.49% [at 8.39 µM] | viability change, negative = cytotoxic [7] -0.132% [at 6.97 µM] | activity change, negative = cytotoxicity [8] 1.63% [at 6.97 µM] | activation [9] 3.3% [at 6.97 µM] | activity, negative = inhibition [10] 1.85% [at 4.65 µM] | activation [11] 0.644% [at 5.23 µM] | activity change, negative = cytotoxicity [12] -0.159% [at 8.39 µM] | caspase activation [13] 0.115% [at 8.39 µM] | activity change, negative = cytotoxicity [14] 4.08% [at 8.39 µM] | activity change, negative = cytotoxicity [16] -0.702% [at 8.39 µM] | activation [18] 4.46% [at 8.39 µM]

CCCCCCCCCCCCCC
inactive: outcome [1] | Potency [2] | Potency [3] | Potency [4] | Potency [5] | Potency [6] | outcome [7] | outcome [8] | outcome [9] | outcome [10] | outcome [11] | Potency [12] | Potency [13] | Potency [14] | outcome [15] | Potency [18]

NS(=O)(=O)c1cc2c(cc1Cl)CN(C1CCCCC1)C2=O
active: Potency [18] 29.8 µM
inactive: outcome [1] | Potency [2] | Potency [3] | Potency [4] | Potency [5] | Potency [6] | outcome [7] | outcome [8] | outcome [9] | outcome [10] | outcome [11] | Potency [12] | Potency [13] | Potency [14] | outcome [15] | Potency [16]

C[C@@H](O)[C@H]1C(=O)N2C(C(=O)O)=C(SCCN=CN)C[C@H]12
inactive: outcome [1] | Potency [2] | Potency [3] | Potency [4] | Potency [5] | Potency [6] | outcome [7] | outcome [8] | outcome [9] | outcome [10] | outcome [11] | Potency [12] | Potency [13] | Potency [14] | outcome [15] | Potency [16] | Potency [18] | max activation [17] -4.86% | Potency [19] | Potency [20]

COc1cc2c(cc1OC)C(=O)CC2
inactive: outcome [1] | Potency [2] | Potency [3] | Potency [4] | Potency [5] | Potency [6] | outcome [7] | outcome [8] | outcome [9] | outcome [10] | outcome [11] | Potency [12] | Potency [13] | Potency [14] | outcome [15] | Potency [16] | Potency [18]
